Assay results reported in the supplement of paper PMC6555819.

Tests used:
Experiment in all cases: PBM binding z-score (relative to random genomic background probes); higher = stronger binding; sequences stand for … in GC…GCGATTGACAGCGTAGAATGAAGG
[1] = test system: RARb homodimer (NR concentration 270 nM)
In short: (§1)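 Ligand-free nuclear receptor dimers were applied to custom Agilent 4×180K protein-binding microarrays whose double-stranded probes carried direct-repeat seeds, single-nucleotide variants, half-site ablations and random human genomic background sequences in 34-nt variable regions. Incubation lasted 1 h. Binding z-scores were computed against the random background probes from regression-normalized fluorescence.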

[2] = test system: RARg:RXRa (NR concentration 270 nM, RXRa partner concentration 90 nM)
In short: as §1

[3] = test system: RARg homodimer (NR concentration 270 nM)
In short: as §1

[4] = test system: RXRa DBDmut IVT, anti-RXR (DBD mutation: RXRa K156A/R161A, NR concentration 90 nM)
In short: as §1

[5] = test system: RXRa homodimer (NR concentration 180 nM)
In short: as §1

[6] = test system: THRa:RXRa (NR concentration 90 nM, RXRa partner concentration 90 nM)
In short: as §1

[7] = test system: THRa homodimer (NR concentration 90 nM)
In short: as §1

[8] = test system: VDR homodimer (NR concentration 270 nM)
In short: as §1

Sequence	PBM binding z-score [1]	PBM binding z-score [2]	PBM binding z-score [3]	PBM binding z-score [4]	PBM binding z-score [5]	PBM binding z-score [6]	PBM binding z-score [7]	PBM binding z-score [8]
TCATATAGGTAAAAGGTAAAAGTCGGTGTGGTAA	0.553	0.857	0.169	1.88	1.94	0.886	0.222	0.494
TTATATAGGTAATACAGGTGAAAGTCGGCATCTA	0.731	0.618	0.933	0.117	1.11	1.06	0.46	0.401
CCTTACGGGTCACTCCTGGTTATAGCATCGGAGT	2.89	4.05	4	1.26	3.9	2.86	-0.0278	1.19
TGTTGTAGATCAAAGGTTAAGAAAGCCGAAGCCT	1.46	2.08	1.36	-0.391	2.85	1.34	-0.597	-0.249
AGAACGGGGGCACGCTGAGTTGATAGCAGAGTAG	1.94	3.62	3.2	2.78	2.94	2.9	0.833	3.45
CCTTACGGGTCAAAGTTATAGCACGGGTGGTACG	2.72	4.74	3.89	1.42	5.29	2.3	-0.124	1.46
CCTACTGGGCCTAAAAGGTCATTGATGCCGATAA	4.24	4.67	3.93	0.753	4.91	3.08	0.544	2.73
TCTGCTAGGTCAACGATGGTCAGCTGATCTGCTA	3.36	4	4.88	0.835	2.52	2.99	0.473	-0.511
CCTATTAGTTGACCATACGGGCAACCGAAGCTCG	1.12	0.753	0.421	0.337	0.116	0.0977	0.187	0.509
TCCCGGAGGACACGAAGGTCAGAGCTTTCCAGAG	3.55	3.07	3.74	0.527	1.59	2.83	1.17	1.11
CCTCGGAGGACAACAGGGGGTCAGAGCTGCCAGA	3.52	4.25	3.49	0.19	3.24	3.27	1.04	1.28
ATATGTAGGTTAGCTGGGGTGATTCAGACTAGGC	1.08	0.84	0.761	0.484	0.872	4.14	1.26	0.601
CCAGACAGGTGAGAAGGTAACTCATCCTCGATTA	0.437	0.511	0.745	0.48	0.529	0.505	0.345	-0.146
CAAACTAGGTCGAGAGGTCAAAGTCCGCTTCCCG	4.73	5.98	5.09	2.17	6.17	3.62	1.8	3.99
ATCGAAAGGTCGTGCGGTGAGTATACAGAAAGGC	2.65	4.48	4.28	1.56	4.78	2.51	-0.0433	1.31
TCATATAGGTAAATGCTAGGGGAAAGTCCGATCT	0.135	0.401	0.27	1.85	0.821	0.401	0.433	0.491
TTAATGAGGTTAAAGATCAGGGAACGTGGCGTCG	0.917	2.56	1.52	1.68	4.02	2.89	0.742	1.14
TCTATGAGTTGATTAGGGCAACCGAAACAGCGGA	0.553	0.54	0.536	1.45	0.681	0.857	-0.131	0.333
GCAGACAGGTGAAACGCAGGTAACTAAGGGTGGC	0.042	0.719	0.208	-0.64	0.593	1.15	-0.719	-0.867

Sequence	PBM binding z-score [1]	PBM binding z-score [2]	PBM binding z-score [3]	PBM binding z-score [4]	PBM binding z-score [5]	PBM binding z-score [6]	PBM binding z-score [7]	PBM binding z-score [8]
CCTTACGGGTCACTGAAAGGTTATAGCATTTGGA	4.08	6.85	4.86	1.54	5.63	3.44	0.371	1.14
ATATGTAGGTTACATCCGGCTCATTCAGGCTATG	0.467	0.906	1.15	0.846	0.829	1.09	0.4	0.27
ACTTACGGGTCAACGAGGTGATAGCACGCGTATA	2.98	5.26	4.83	2.19	5.47	3.86	0.952	1.81
AGAACGAGGGCACGCTGAGTTGATAACAGAGTAG	1.27	2.23	2.45	1.47	1.49	1.78	0.282	1.46
CGTCAAAGTTCAACTAAGGTAAAGTAAAGCACGC	3.97	6.03	6.89	3.88	5.08	5.01	1.49	3.59
CGTCCAAGTTCAACTAAGGTAACGTAAAGCACGC	2.73	3.63	3.97	4.54	2.79	5.06	2.45	4.43
AGAATGAGGTTATAGGTAGATCAGGGAAGAAAGT	1.39	1.63	1.08	1.35	2.15	2.45	1.42	1.24
GCTATTAGTTAAAAGGGCAACCGAATGATTCTCG	2.21	1.08	1.32	0.572	0.904	0.641	-0.221	0.339
TCTTGTAGATCAAGCAGGTTAAGAATGCCTGAGT	0.163	-0.103	-0.0252	0.563	0.24	0.276	-0.376	0.0352
CCTTACGGGTGACGAGGTTATAGCACGACGAGCG	1.05	1.29	0.849	-0.461	1.95	1.33	0.317	0.36
TCATATAGGTAAAGGGGAAAGTCGAACGATATGA	0.241	0.707	0.688	1.39	1.21	0.241	-0.0232	-0.173
ATCGAAAGGTCGAGGTGAGTATCGAGAAAGGGAA	2.53	4.33	4.51	0.532	4.17	2.65	0.543	0.173
CCTTACGGGTCACTCCAAGTTATAGCATCGGAGT	2.81	4.31	4.69	1.81	4.11	2.51	0.165	1.05
ACTTACGGGTCAACGAGGTTATCGCACGCGTATA	3.52	5.86	5.38	3	6.75	4.19	1.23	4.34
ATCTCTAGGTAACGATAGTTCAGTGAATGCAAAT	0.983	0.601	0.702	-0.137	0.128	0.928	0.354	0.517
TCTAGTTGGTCACTGAGGTCACACACGACGGGTA	4.59	4.76	4.83	1.56	5.14	4.47	5.09	4.16
TCTTGTAGATCAATAGAGGTTAAGACAGTGCGCT	1.01	0.969	0.534	0.854	1.44	2.36	-0.216	0.0474
AGAACGAGGGCAATGTGTTGATAGCACGGGTGGC	1.23	1.16	1.44	1.74	0.945	0.861	-0.000904	0.944
TCATATAGGTAAAGGTGAATGTCGAACGATATGA	1.3	1.37	1.21	0.686	1.9	1.16	-0.293	-0.0294

Sequence	PBM binding z-score [1]	PBM binding z-score [2]	PBM binding z-score [3]	PBM binding z-score [4]	PBM binding z-score [5]	PBM binding z-score [6]	PBM binding z-score [7]	PBM binding z-score [8]
GTACCAAGGTGAATAGGTCGTTGGTGAGTAGGCG	1.93	2.86	1.13	-0.312	1.99	1.71	0.526	0.359
CCTCGGAGGACAACAGGAGGTCGGAGCTGCCAGA	1.42	1.08	1.36	0.0321	0.223	1.35	0.0235	0.16
CTAACTAGGTCATCCAGGACAGTGAATACATTGA	2.94	4.11	4.62	2.34	3.07	3.84	2.16	2.32
CCTTACGGGTCACTGACAGGTTAAAGCATTTGGA	3.06	6.25	5.25	1.51	5.63	2.9	-0.0327	0.937
TGAATGAGGTTAAAGATGAGGGAACGTGGCGTCG	0.748	2.16	1.21	1.33	2.86	2.4	0.742	0.849
ATCTCTAGGTAACCAAGTTCACTGAATGCCGAAC	2.26	1.55	1.41	1.74	1.36	2.34	1.27	3.34
ATATGTAGGTTAGTTGGGGTCATTCAGACTAGGC	3.96	4.34	2.99	2.64	6.03	5.13	3.99	5.97
TCTAGTTGGTCACGGAGGTCACGCACGACGGGTA	4.76	5.46	5.23	1.28	6.17	4.05	3.31	3.06
ACCTCTAGGTAACAAGTTCAGTGAAAGAGAGGAC	1.85	1.11	1.08	0.979	0.678	1.21	0.425	2.2
CGTCCAAGGTCATAGGAGGTCAGTGGAGACAGAT	5.3	6.84	6.98	4.09	6.82	5.36	3.57	4.82
TCTATTAGTTGAAGGGCAATCGACGAGTCCGTTT	0.87	0.355	0.467	1.61	0.559	0.0989	-0.0938	1.42
ACCAGTTGGTCAGCTGAGGTCACACACAATTCGG	4.44	4.2	4.52	1.29	4.27	5.07	5	3.47
GCATATAGGTAATAAAAGGTGAAAGTCCGATTGT	1.63	0.972	0.621	0.496	1.53	2.61	-0.141	0.166
CCGCGGAGGACAACAGGAGGTCAGAGCTGCCAGA	3.47	3.63	3.65	0.503	1.98	2.83	1.18	1.55
CCTACTGGGCCATCAGTTCATTGATATCAACGTT	0.932	0.31	0.439	0.88	-0.0335	0.411	0.333	3.3
TTACCAAGGTGAGCTGAGGTCGTTGAGCCAACTC	1.75	1.39	0.933	-0.158	1.48	4.77	2.04	1.96
CATACAGGGTCAGCTAGGCCAGAGGAGGGACGGC	3.12	4.3	4.65	1.64	4.14	2.75	0.692	1.36
TCATATAGGTAAAAAGTGAAAGTCGGTGTGGTAA	0.0434	0.226	-0.0939	2.01	0.563	-0.0757	-0.132	0.435
